# In paper PMC7862700, “An all-to-all approach to the identification of sequence-specific readers for epigenetic DNA modifications on cytosine”:
# Columns and labels:
# Assay in all cases: DAPPL (digital affinity profiling via proximity ligation, sequencing); 10 mM Tris-HCl pH 7.5, 50 mM NaCl, 1 mM DTT, 4% glycerol, room temperature, 30 min; GST-TFs on glutathione beads, 16-mer random dsDNA library, 0.1% formaldehyde crosslink after washing; high values mean tight binding
# Conditions in all cases: protein: recombinant; tags: N-terminal GST; dsDNA, one strand shown
# FLI1 = molecular target: T1, FLI1 (Homo sapiens, UniProt Q01543 1-452)
# T1 sequence: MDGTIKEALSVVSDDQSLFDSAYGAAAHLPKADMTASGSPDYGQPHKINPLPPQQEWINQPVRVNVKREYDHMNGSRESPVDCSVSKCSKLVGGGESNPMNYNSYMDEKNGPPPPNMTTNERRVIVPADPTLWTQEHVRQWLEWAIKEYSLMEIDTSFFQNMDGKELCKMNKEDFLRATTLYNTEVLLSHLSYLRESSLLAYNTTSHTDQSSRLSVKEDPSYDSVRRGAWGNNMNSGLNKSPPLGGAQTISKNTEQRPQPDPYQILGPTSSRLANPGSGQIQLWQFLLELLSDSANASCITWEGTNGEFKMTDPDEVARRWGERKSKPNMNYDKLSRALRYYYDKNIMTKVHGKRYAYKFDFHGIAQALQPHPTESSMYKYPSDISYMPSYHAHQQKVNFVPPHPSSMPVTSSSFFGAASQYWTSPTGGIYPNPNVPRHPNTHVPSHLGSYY
# Summary of the method: (§1)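 Sequencing on an Illumina NextSeq500 followed washing, crosslinking with 0.1% formaldehyde, proximity ligation (BsaI/T4 ligase, 1 h, 37 °C) and PCR amplification of pools that had been incubated for 30 min at room temperature with 200 nmole of a random double-stranded 16-mer DNA library in Tris/NaCl/DTT/glycerol buffer. Each pool held DNA-barcoded human transcription factors, expressed in yeast as GST fusions and captured on glutathione beads, plus a tag-only sample. Binding signal is a hexamer's read frequency for a factor divided by its frequency in the tag-only sample.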
# GABPA = molecular target: T2, GABPA (Homo sapiens, UniProt Q06546 1-454)
# T2 sequence: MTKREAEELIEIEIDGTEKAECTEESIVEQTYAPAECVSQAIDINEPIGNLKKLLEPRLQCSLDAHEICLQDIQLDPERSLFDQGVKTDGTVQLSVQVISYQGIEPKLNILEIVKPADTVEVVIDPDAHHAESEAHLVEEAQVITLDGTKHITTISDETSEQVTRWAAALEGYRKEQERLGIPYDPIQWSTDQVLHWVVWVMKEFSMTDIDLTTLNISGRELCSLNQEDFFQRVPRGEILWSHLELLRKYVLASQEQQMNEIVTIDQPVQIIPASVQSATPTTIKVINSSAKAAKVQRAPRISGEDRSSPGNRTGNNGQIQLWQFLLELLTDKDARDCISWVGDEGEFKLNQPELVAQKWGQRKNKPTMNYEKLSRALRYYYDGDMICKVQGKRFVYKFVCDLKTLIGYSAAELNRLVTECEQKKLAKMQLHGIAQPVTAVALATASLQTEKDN
# Summary of the method: as §1
# SPI1 = SPI1 (Homo sapiens, UniProt P17947 1-270)
# Summary of the method: as §1
# SPIB = SPIB (Homo sapiens, UniProt Q01892 1-262)
# SPIB, sequence (Q01892 whole entry): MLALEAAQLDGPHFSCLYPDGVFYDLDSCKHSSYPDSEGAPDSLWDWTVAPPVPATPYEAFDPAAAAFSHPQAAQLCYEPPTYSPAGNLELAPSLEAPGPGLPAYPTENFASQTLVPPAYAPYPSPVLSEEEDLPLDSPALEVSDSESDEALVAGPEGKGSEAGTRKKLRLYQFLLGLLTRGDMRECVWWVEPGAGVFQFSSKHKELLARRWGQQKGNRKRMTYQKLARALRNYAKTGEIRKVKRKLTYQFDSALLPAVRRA
# Summary of the method: as §1
# ETV5 = ETV5 (Homo sapiens, UniProt P41161 1-510)
# ETV5, sequence (P41161 whole entry): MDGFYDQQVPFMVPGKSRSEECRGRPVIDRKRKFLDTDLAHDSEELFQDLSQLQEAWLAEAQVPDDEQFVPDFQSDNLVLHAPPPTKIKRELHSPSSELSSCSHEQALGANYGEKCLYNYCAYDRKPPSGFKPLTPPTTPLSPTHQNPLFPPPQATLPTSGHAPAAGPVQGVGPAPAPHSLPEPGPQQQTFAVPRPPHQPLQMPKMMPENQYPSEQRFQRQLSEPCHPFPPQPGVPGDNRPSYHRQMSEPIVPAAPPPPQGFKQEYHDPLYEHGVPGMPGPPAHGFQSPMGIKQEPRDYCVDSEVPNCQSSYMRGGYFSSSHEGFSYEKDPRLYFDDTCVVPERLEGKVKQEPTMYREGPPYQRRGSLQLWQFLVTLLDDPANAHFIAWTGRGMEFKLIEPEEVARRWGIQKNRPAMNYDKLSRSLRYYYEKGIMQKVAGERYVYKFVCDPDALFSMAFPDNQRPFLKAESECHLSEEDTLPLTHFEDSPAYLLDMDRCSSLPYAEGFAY
# Summary of the method: as §1
# SPIC = molecular target: T3, SPIC (Homo sapiens, UniProt Q8N5J4 1-248)
# T3 sequence: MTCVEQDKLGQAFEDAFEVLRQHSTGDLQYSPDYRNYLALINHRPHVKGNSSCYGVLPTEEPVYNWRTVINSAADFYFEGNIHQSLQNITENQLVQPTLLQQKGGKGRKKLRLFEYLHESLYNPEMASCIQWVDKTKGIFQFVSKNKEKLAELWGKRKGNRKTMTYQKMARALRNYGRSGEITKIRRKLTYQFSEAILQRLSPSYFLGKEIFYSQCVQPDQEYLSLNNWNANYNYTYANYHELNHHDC
# Summary of the method: as §1
# ERF = molecular target: T4, ERF (Homo sapiens, UniProt P50548 1-548)
# T4 sequence: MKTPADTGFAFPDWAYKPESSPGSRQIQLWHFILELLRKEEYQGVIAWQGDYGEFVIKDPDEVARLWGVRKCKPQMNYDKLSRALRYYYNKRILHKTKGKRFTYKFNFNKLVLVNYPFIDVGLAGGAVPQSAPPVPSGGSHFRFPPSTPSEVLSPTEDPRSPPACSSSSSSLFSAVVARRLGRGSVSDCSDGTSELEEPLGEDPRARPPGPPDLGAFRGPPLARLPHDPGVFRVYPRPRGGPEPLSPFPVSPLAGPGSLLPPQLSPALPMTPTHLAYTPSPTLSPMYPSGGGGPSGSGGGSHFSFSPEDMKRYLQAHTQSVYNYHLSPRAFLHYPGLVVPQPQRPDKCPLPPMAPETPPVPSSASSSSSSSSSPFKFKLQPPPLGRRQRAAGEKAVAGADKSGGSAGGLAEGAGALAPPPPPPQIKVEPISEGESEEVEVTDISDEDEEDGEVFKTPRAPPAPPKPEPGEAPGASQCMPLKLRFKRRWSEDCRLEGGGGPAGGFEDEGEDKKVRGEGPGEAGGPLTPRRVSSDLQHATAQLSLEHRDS
# Summary of the method: as §1
sequence,measurement,setting,value
TTGGCG,binding signal,FLI1,"1.07 fold enrichment (6-mer frequency, TF over GST control)"
same,binding signal,GABPA,"1.02 fold enrichment (6-mer frequency, TF over GST control)"
same,binding signal,SPI1,"1.05 fold enrichment (6-mer frequency, TF over GST control)"
same,binding signal,SPIB,"1.13 fold enrichment (6-mer frequency, TF over GST control)"
same,binding signal,ETV5,"1.02 fold enrichment (6-mer frequency, TF over GST control)"
same,binding signal,SPIC,"1.09 fold enrichment (6-mer frequency, TF over GST control)"
same,binding signal,ERF,"1.01 fold enrichment (6-mer frequency, TF over GST control)"
